Drawing on PubChem BioAssay (NCI), this text covers growth for 27 compounds.

Each structure is given as a SMILES string. About 83,000 compounds went through this panel and 20% of them were active in at least one assay; those are over-represented in the sample as a whole.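 Single-dose data. Exposure time 48 hours. Values below 10 considered active.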 The source made the active and inactive calls.

This assay has as its system MDA-MB-468 breast. Briefly: NCI-60 one-dose screen, 48 h (100 = growth as untreated, 0 = no growth, -100 = all killed). The conditions noted are these: 10 µM unless noted.
On to `COc1ccc(CCN2C(=O)/C(=C/c3ccc(C4Oc5ccccc5C5CC(c6cccc(OC)c6)=NN54)cc3)SC2=S)cc1` (configuration not stated), for which the growth is 107% (inactive).

Take `C=C1C(=O)O[C@H]2[C@H]1CC/C(COC(=O)OC/C1=C/CC[C@@]3(C)O[C@H]3[C@H]3OC(=O)[C@@H](CN(C)C)[C@@H]3CC1)=C\CC[C@@]1(C)O[C@@H]21`: the growth was -14% (active). The result for `CCN(C(C)=O)c1ccc([N+](=O)[O-])cc1` reads 103% (inactive); that for `O=c1oc2ccc(Cl)cc2cc1-c1cs/c(=N/N=C\c2ccc(Cl)cc2)n1/N=C/c1ccc(Cl)cc1`, 114% (inactive). `COc1ccc(-n2c(COc3ccc(F)cc3)n[nH]c2=S)cc1`: the growth was 103% (inactive). In the case of `O=C1NC(c2ccc(F)cc2)N=C2C(c3ccccc3)=NOC12` (configuration not stated), the growth was 103% (inactive). The value for `COc1cccc(-c2cc3c(O)cc(C#N)cc3[nH]2)c1` was 102% (inactive); that for `NC(C(=O)O)c1ccc([N+](=O)[O-])cc1` (configuration not stated) was 111% (inactive); that for `O=c1[nH]cc(Cl)cc1O` was 108% (inactive).

For the compound `CCCCCn1c(C)cc(/C=C\c2ccc3cc(C)ccc3[n+]2C)c1C`, the growth was -82.4% (active). `O=C1C=CC(=Nc2cc(Br)c(O)c(Br)c2)C=C1`: the growth is 51.4% (inactive). The value for `O=c1[nH]c(N2CCC(Cc3ccccc3)CC2)nc2sc3c(c12)CCCC3` was 104% (inactive).

Regarding `O=C(Nc1ccccc1)OCCc1ccccc1`, the growth is 99.2% (inactive). The value for `CC(C)OP(=O)(OC(C)C)c1ncc(-c2ccc(C(F)(F)F)cc2)c(NC2CCCCCC2)n1` was 12.8% [33.3 µM] (inactive). Consider `CCC(C)/C(=C\C#N)NCCCN/C(=C/C#N)C(C)CC` (configuration not stated), for which the growth was 108% (inactive).

On to `COc1cc(Nc2cc(O)c3c(=O)cc(-c4ccccc4)oc3c2)cc(OC)c1`, for which the growth was 11.7% (inactive). The result for `O=C(N=Nc1c(O)[nH]c2ccccc12)Nc1ccc(Cl)cc1` reads 81.7% (inactive). For the compound `C=CCc1cc(Nc2c3ccc(Cl)cc3nc3ccc(OC)cc23)cc(CN(CC)CC)c1O`, the growth is -19.1% (active). On to `Cc1ccc2c(n1)C(=O)c1[nH]c3ccccc3c1C2=O`, for which the growth was -15.8% (active).

`Cc1cccc(/C=N/n2c(-c3ccc(Cl)cc3)nc3c(Br)cc(Br)cc3c2=O)c1`: the growth was 46.7% (inactive). On to `O=C1NN(c2ccccc2)C(c2ccc(Cl)cc2)N2CCC[C@H]12` (some centres not stated), for which the growth is 98.7% (inactive). The value for `Oc1ccccc1/C=N/N1CCCCCC1` was 107% (inactive); that for `O=C(O)c1c(=O)cccc2ssc12` was -50.5% (active); that for `Cc1ccc(-c2csc3nc(C)c(CCCl)c(=O)n23)cc1` was 83.6% (inactive). Consider `COc1ccc(NC2=NC(C)(CO)CS2)cc1` (configuration not stated), for which the growth is 108% (inactive).

As for `Clc1ccc(C(SCc2ccccc2)SCc2ccccc2)cc1`, the growth was 77.7% (inactive).

On to `N#Cc1c(-c2ccc(Cl)cc2)nc(N/N=C/c2cccc(Br)c2)nc1N1CCOCC1`, for which the growth was 76.7% (inactive).
